The results in this text go back to PubChem BioAssay (NCATS).

Molecules are shown by their SMILES. Results filed as inconclusive are left out. Calls of active or inactive are those of the source. Calls come from the whole dose curve; as a rule, active = well fitted inhibition curve with a large enough effect; inconclusive = small, poorly fitted or top-dose-only effect; inactive = flat fitted curve, though single readings scatter.

Holding throughout (assay): qHTS profiling for inhibitors of Plasmodium falciparum proliferation (AID 504749); note: nearly all actives have a fitted effect of over 60% in size
Common to all, as to settings: P. falciparum in erythrocytes, SYBR Green DNA, 72 h; series mostly up to 28.7 µM

The test system of one assay is CP329. The essentials:
(§1)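 SYBR Green fluorescence of parasite DNA, read after lysis and overnight dark incubation, measured growth over 72 h in erythrocyte culture at 0.3% parasitemia and 2.5% hematocrit. Data normalised to DMSO and 0.29 uM artemisinin, with plate-drift correction.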

Another assay deals with CP335. The method, boiled down: as §1
In a further assay the test system is DFO2036. The method, boiled down: as §1
A further assay has as its system DIV14. The essentials:
as §1

For a further assay, the system named is DIV17. The method, boiled down: as §1
For a further assay, the system named is DIV30. The method, boiled down:
as §1

A further assay has as its system Dd2. The essentials: as §1
Another assay concerns ECU. The method, boiled down:
as §1

The test system of a further assay is FAB9. The method, boiled down: as §1
A further assay relates to GB4. The method, boiled down: as §1
Another assay has as its system HB3. The essentials: as §1
The subject of another assay is ICS. The essentials: as §1
A further assay deals with JCK. The essentials: as §1
Another assay concerns N140. The essentials:
as §1

Another assay has as its system P93_24. The essentials: as §1
The next assay deals with P94_40. The method, boiled down:
as §1

The next assay concerns PAD. The essentials:
as §1

The next assay has as its system PC15. The method, boiled down:
as §1

The test system of another assay is PC49. The essentials: as §1
The next assay deals with PC26. The method, boiled down: as §1
Potency is the fitted concentration of half-maximal effect.

Consider `CC(C)(C)C(=O)OCOC(=O)[C@@H]1N2C(=O)[C@@H](N=CN3CCCCCC3)[C@H]2SC1(C)C`, for which the Potency result in the assay with CP329, in the assay on CP335, in the assay with DFO2036, in the assay with DIV14, in the assay with DIV17 and in the assay with DIV30 was “inactive” throughout. Moreover, the Potency entry in the assay with Dd2, with ECU, in the assay with FAB9, with GB4, in the assay with HB3 and in the assay with ICS was “inactive” throughout. The Potency result in the assay with JCK, in the assay with N140, in the assay with P93_24, in the assay with P94_40, in the assay with PAD and in the assay on PC15 was “inactive” each time. Moreover, the Potency result in the assay on PC49 was “inactive”.
Take `Cc1ccccc1OCC(O)CNCCOc1ccc(C(N)=O)cc1` (stereo not given): the Potency result in the assay on CP329, in the assay with CP335, with DFO2036, with DIV14, in the assay on DIV30 and in the assay with Dd2 was “inactive” each time. The Potency entry in the assay with ECU, in the assay on FAB9, in the assay with HB3, with ICS, in the assay with JCK and in the assay with N140 was “inactive” each time. Besides, the Potency entry in the assay with P93_24, in the assay on P94_40, in the assay on PAD, in the assay on PC15, in the assay with PC26 and in the assay with PC49 was “inactive” in each case.
For `CC(C)N=c1cc2n(-c3ccc(Cl)cc3)c3ccccc3nc-2cc1Nc1ccc(Cl)cc1`, the Potency result with CP329, in the assay with DFO2036, with DIV17, with DIV30, in the assay on Dd2 and with ECU was “inactive” each time. Also, the Potency result in the assay on FAB9, in the assay on GB4, in the assay on HB3, in the assay with JCK, in the assay with N140 and with P93_24 was “inactive” in each case. Besides, the Potency entry in the assay on PAD, in the assay with PC26 and with PC49 was “inactive” throughout. Further, the Potency in the assay with CP335 is 1.81 µM (active); in the assay on ICS, 3.16 µM (active).
As to `CC1=C(/C=C/C(C)=C/C=C/C(C)=C/C=C/C=C(C)/C=C/C=C(C)/C=C/C2=C(C)C(=O)CCC2(C)C)C(C)(C)CCC1=O`, the Potency result in the assay on CP329, with CP335, in the assay with DFO2036, in the assay with DIV17, with DIV30 and in the assay with Dd2 was “inactive” each time. Also, the Potency entry in the assay on ECU, in the assay with FAB9, in the assay on GB4, in the assay on HB3, in the assay with ICS and in the assay with JCK was “inactive” in each case. Also, the Potency result with N140, with P93_24, in the assay with P94_40, with PAD, in the assay with PC15 and in the assay on PC26 was “inactive” in each case. For the same molecule, the Potency entry in the assay with PC49 is “inactive”.
For the molecule `Cc1cn([C@H]2C[C@H](O)[C@@H](CO)O2)c(=O)[nH]c1=O`, the Potency entry in the assay on CP329, in the assay with CP335, with DFO2036, in the assay with DIV14, with DIV17 and in the assay with DIV30 was “inactive” in each case. Also, the Potency entry in the assay on Dd2, in the assay on ECU, in the assay on FAB9, in the assay with GB4, in the assay on HB3 and in the assay with ICS was “inactive” throughout. Further, the Potency entry in the assay on JCK, in the assay with N140, with P93_24, in the assay with P94_40, in the assay on PAD and in the assay with PC15 was “inactive” each time. Also, the Potency entry in the assay on PC26 and in the assay with PC49 was “inactive” throughout.
For the molecule `CC(C)=O`, the Potency result in the assay with CP329, in the assay with CP335, in the assay with DFO2036, in the assay on DIV14, in the assay with DIV17 and with DIV30 was “inactive” each time. In addition, the Potency result with Dd2, in the assay on ECU, with FAB9, in the assay with GB4, with HB3 and with ICS was “inactive” in each case. In addition, the Potency entry with JCK, with N140, with P93_24, with PAD, in the assay on PC15 and in the assay with PC26 was “inactive” throughout. In the assay on PC49, the Potency result was “inactive”.
In the case of `COCC(=O)Nc1cc(Sc2ccccc2)ccc1N=C(NC(=O)OC)NC(=O)OC`, the Potency entry with CP329, with CP335, in the assay on DFO2036, with DIV14, in the assay with DIV17 and in the assay with DIV30 was “inactive” throughout. In addition, the Potency entry in the assay on Dd2, in the assay on ECU, in the assay with FAB9, in the assay on GB4, in the assay on HB3 and with JCK was “inactive” in each case. Moreover, the Potency entry in the assay with N140, in the assay on P93_24, with P94_40, in the assay with PAD, with PC15 and with PC49 was “inactive” each time.
Turning to `CCCCCCCCCCCCCCCC(=O)OCC(COC(=O)CCCCCCCCCCCCCCC)OC(=O)CCCCCCCCCCCCCCC`, the Potency result in the assay with CP329, in the assay on CP335, in the assay with DFO2036, in the assay on DIV14, in the assay with DIV17 and with DIV30 was “inactive” in each case. Besides, the Potency entry in the assay on Dd2, in the assay on ECU, with FAB9, with GB4, with HB3 and with ICS was “inactive” throughout. In addition, the Potency result in the assay on JCK, with N140, in the assay with P93_24, with P94_40, in the assay with PAD and with PC15 was “inactive” in each case. Further, the Potency entry in the assay with PC26 and with PC49 was “inactive” throughout.
In the case of `Cc1c(C)c2c(c(C)c1O)CC[C@@](C)(CCC[C@@H](C)CCC[C@@H](C)CCCC(C)C)O2`, the Potency entry in the assay with CP329, in the assay on CP335, with DFO2036, in the assay on DIV14, in the assay with DIV17 and in the assay with DIV30 was “inactive” each time. The Potency entry with Dd2, in the assay with ECU, with FAB9, in the assay with GB4, with HB3 and in the assay with ICS was “inactive” throughout. In addition, the Potency result with JCK, in the assay on N140, in the assay on PAD, in the assay on PC15, with PC26 and with PC49 was “inactive” each time.
For `CCCCCCCCCCCCCC[n+]1ccc(C)cc1`, the Potency was 4.26 µM (active) in the assay with CP329; 4.26 µM (active) in the assay on CP335; 4.47 µM (active) in the assay with DFO2036; 1.69 µM (active) in the assay on DIV14; 1.9 µM (active) with DIV17; 4.78 µM (active) in the assay with DIV30. The Potency is 2.82 µM (active) with Dd2; 3.16 µM (active) with ECU; 12.6 µM (active) in the assay with FAB9; 1.2 µM (active) with GB4; 3.55 µM (active) in the assay on HB3; 1.58 µM (active) in the assay with ICS. For the same molecule, the Potency in the assay on N140 was 7.08 µM (active); in the assay with P93_24 it was 3.55 µM (active); with P94_40, 4.47 µM (active); in the assay with PAD, 3.55 µM (active); in the assay on PC15, 4.47 µM (active); in the assay on PC26, 4.78 µM (active).
`CCOC(C)=O`: the Potency entry in the assay on CP329, in the assay with CP335, in the assay on DFO2036, with DIV14, in the assay on DIV17 and in the assay on DIV30 was “inactive” in each case. Further, the Potency result with Dd2, with ECU, with FAB9, in the assay on GB4, in the assay with HB3 and in the assay on ICS was “inactive” each time. In addition, the Potency entry with JCK, with N140, in the assay with P93_24, in the assay with P94_40, in the assay with PAD and with PC15 was “inactive” throughout. Also, the Potency result with PC26 and with PC49 was “inactive” throughout.
As for `COC(C(=O)C(O)C(C)O)C1Cc2cc3cc(OC4CC(OC5CC(O)C(O)C(C)O5)C(O)C(C)O4)c(C)c(O)c3c(O)c2C(=O)C1OC1CC(OC2CC(OC3CC(C)(O)C(O)C(C)O3)C(O)C(C)O2)C(O)C(C)O1` (stereo not given), the Potency in the assay on CP329 is 2.13 µM (active); with CP335, 0.379 µM (active); with DFO2036 it was 0.141 µM (active); with DIV14, 1.51 µM (active); in the assay with DIV17, 1.51 µM (active); in the assay with DIV30, 3.01 µM (active). Also, the Potency in the assay with Dd2 is 0.1 µM (active); with ECU, 0.178 µM (active); with FAB9 it was 1.58 µM (active); in the assay with GB4, 1.35 µM (active); in the assay with HB3 it was 0.1 µM (active); with ICS it was 0.1 µM (active). The Potency in the assay with N140 is 0.199 µM (active); in the assay with P93_24, 0.178 µM (active); in the assay with P94_40 it was 0.126 µM (active); in the assay on PAD, 0.224 µM (active); in the assay with PC15 it was 0.501 µM (active); with PC26 it was 2.69 µM (active). In the assay on PC49, the Potency result was “inactive”.
